SMILES strings stand for the structures. Values joined by “and” are separate entries in the source; they are usually repeats but may differ in a detail not shown here. Equal entries are not always repeated. About 6,800 (1%) of roughly 650,000 compounds were called active. Cut-off read from the data, not from the text of the source: active = activation above about 4.9%; inactive = the rest. The sample as a whole holds a higher share of actives than the screen did. A structure can be active in one record and inactive in another.

G-protein coupled receptor 151 (Homo sapiens), sequence (Q8TDV0 whole entry, looked up): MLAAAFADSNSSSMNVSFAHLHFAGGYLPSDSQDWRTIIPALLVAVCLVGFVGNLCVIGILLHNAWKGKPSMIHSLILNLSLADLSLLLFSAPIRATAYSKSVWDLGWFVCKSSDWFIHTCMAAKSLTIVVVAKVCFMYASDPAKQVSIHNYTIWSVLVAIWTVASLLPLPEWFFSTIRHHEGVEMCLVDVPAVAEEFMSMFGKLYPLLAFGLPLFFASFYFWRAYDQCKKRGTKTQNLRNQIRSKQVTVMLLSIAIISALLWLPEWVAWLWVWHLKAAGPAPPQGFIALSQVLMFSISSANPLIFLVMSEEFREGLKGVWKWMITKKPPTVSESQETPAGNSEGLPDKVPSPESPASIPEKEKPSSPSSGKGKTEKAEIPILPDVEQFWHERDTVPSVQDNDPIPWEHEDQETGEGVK

This assay has as its target G-protein coupled receptor 151 (Homo sapiens) (UniProt Q8TDV0). Kind of assay: activators of human GPR151, primary screen, cell-based, PathHunter beta-arrestin, luminescence (AID 1508602).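 Note: 0% = median of compound wells and 100% = cells with positive control.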 Particulars: PathHunter beta-arrestin GPR151 cells, at 11.2 µM, stronger effect = higher value.
Turning to `Cc1csc(Nc2ncnc(N)c2[N+](=O)[O-])n1`, the activation was -0.642% (inactive). Consider `O=c1cc(-c2cc3cc(Cl)ccc3oc2=O)c2ccc(O)cc2o1`, for which the activation was -0.104% (inactive). As for `Cc1sc(NC(=O)CN(C(=O)c2cccc(F)c2)C2CCCC2)c(C(N)=O)c1C`, the activation is 0.439% (inactive). Next, `Cc1cccc2cnn(CC(=O)N3CCc4ccccc4C3)c12`: -2% (inactive); `O=C(Nc1cccc(-c2nnc3n2CCCCC3)c1)c1ccc(=O)n(Cc2ccccc2)n1`: -1.56% (inactive); `COc1ccccc1Cc1nc(-c2ccc(OC)c(OC)c2)no1`: 1.66% (inactive). Next, `CSCCNc1nc2nonc2nc1NC1CC1`: 0.51% (inactive); `CCc1cc2c(=O)c(-c3ccc4c(c3)OCCCO4)coc2cc1OC(=O)N1CCOCC1`: 8.05% (active); `COc1ccc(Cl)cc1NC(=O)C1c2cc(OC)c(OC)cc2C(=O)N(C)C1c1ccc(OC)c(OC)c1` (centres undefined): 4.36% (inactive). For the compound `Cc1ccccc1-n1c(C)cn2c3c(=O)n(CC(N)=O)c(=O)n(C)c3nc12`, the activation was 0.26% (inactive).

For the compound `COC(=O)C1=CN(Cc2ccc(OC)cc2)C=C(C(=O)OC)C1c1ccc(O)c(OC)c1`, the activation is 1.75% (inactive). As for `CCN1C(=O)CC(C(=O)OC)C12CCN(Cc1ccc(OC)c(OC)c1)CC2` (centres undefined), the activation is 2.97% (inactive).

In the case of `C=CCN(CC=C)C(=O)CSc1nnc2c3ccccc3n(C)c2n1`, the activation is 0.64% (inactive).

Turning to `COc1ccc(N2C(=O)C(Cl)=C(Nc3ccc(C)cc3)C2=O)cc1`, the activation is 5.51% (active). As for `COc1ccccc1C1N=C(c2ccc(C)cc2)CC(c2cc(Cl)ccc2O)N1` (centres undefined), the activation was 1.39% (inactive). In the case of `Cc1cc(C)c(/C=N/NC(=O)c2nnn(-c3nonc3N)c2CN(C)C)c(C)c1`, the activation was -0.818% (inactive). Next, `O=C(Nc1ccccc1C(F)(F)F)c1cc(S(=O)(=O)N2CCCCCC2)ccc1F`: 0.584% (inactive); `O=C(COc1ccc(Cl)cc1Cl)NCc1nc(-c2ccccc2)no1`: -1.12% (inactive). For `Cc1ccc(NC(=O)CSc2nnc(-c3ccc(O)cc3)n2C)cc1N`, the activation was -0.276% (inactive). `CCN1CCN(C(=O)Cn2nc(Cc3cccnc3)c3ccccc3c2=O)CC1`: the activation was 1.14% (inactive). On to `Cc1ccc(CSCc2nnc(SCC(=O)Nc3nccs3)n2C)cc1`, for which the activation was 0.977% (inactive).

As to `COc1ccc(OC)c(/C=N/n2nnnc2N)c1`, the activation was 8.6% (active). Regarding `O=C(CSc1nc2ccccc2c(=O)n1CCCN1CCN(c2cccc(Cl)c2)CC1)N1CCCCCC1`, the activation was 0.298% (inactive). As to `Cc1ccc(C(=O)Nc2ccc(N(C)C)cc2)cc1C`, the activation is -2.22% (inactive). `CCOC(=O)C1=CN(c2ccc(OCC)cc2)C=C(C(=O)OCC)C1c1ccc(OC)cc1`: the activation was 0.997% (inactive). Consider `CCCn1ncc(CN2CCN(C3CCN(C(C)C)CC3)C(CCO)C2)c1C` (centres undefined), for which the activation was 1.43% (inactive).

Regarding `COc1ccc(OC)c(C2=NOC(C(=O)Nc3cccc(O)c3)C2)c1` (centres undefined), the activation was 1.6% (inactive).

On to `COC(=O)C1(C)NC(c2ccc(C)cc2)C2C(=O)N(c3ccc(F)cc3)C(=O)C21` (centres undefined), for which the activation is -0.111% (inactive). As for `COC(=O)Cc1ccc(NC(=S)N2CCC(C(N)=O)CC2)cc1`, the activation is -0.283% (inactive).

As for `O=C(NCCc1ccsc1)c1ccccc1Cl`, the activation is -3.26% (inactive). Next, `CCn1c(SCC(=O)O)nc2sc3c(c2c1=O)CC(C)(C)OC3`: -0.501% (inactive); `CCCOc1ccc([N+](=O)[O-])cc1C=C1C(=O)NC(=O)NC1=O`: 5.32% (active); `O=C(COC(=O)C(Cc1c[nH]c2ccccc12)NC(=O)c1ccco1)c1ccc(Br)cc1` (centres undefined): 0.0528% (inactive).

Regarding `COc1ccc(-c2noc(N3CCC(C(=O)NCCCOC(C)C)CC3)n2)cc1`, the activation was 2.42% (inactive).

With `CCCCOC(=O)C1=C(C)NC2=C(C(=O)CCC2)C1c1cccc([N+](=O)[O-])c1` (centres undefined), the activation is 6.33% (active). Next, `COc1cccc(C(=O)NC(=S)Nc2ccc(OC)cc2OC)c1`: 10.4% (active); `CN(C)c1cc(Oc2ccc(=O)[nH]n2)nc(N(C)C)n1`: 0.738% (inactive); `Cc1nc2ccccc2c(=O)n1-c1ccc(OC(F)(F)C(F)F)cc1`: -0.339% (inactive). The value for `COc1ccc(-n2ccnc2SCC(=O)Nc2ccc(C)cc2)cc1` was 1.88% (inactive); that for `Nc1ccc(C(=O)Nc2nc3ccc(C(=O)N4CCCCC4)cc3s2)cc1` was -0.249% (inactive); that for `Cc1c(CN2CCCC(N3CCC(CO)CC3)C2)c(=O)n(-c2ccccc2)n1C` (centres undefined) was -1.54% (inactive). On to `NC(=S)N/N=C/c1ccc([N+](=O)[O-])cc1`, for which the activation was -0.328% (inactive) and 5.02% (active). With `CCOc1cccc(CN2CCOc3ccc(CN4CCNC(=O)C4CC)cc3C2)c1` (centres undefined), the activation was -1.24% (inactive). Turning to `C=C(C)CSc1nc2sc3c(c2c(=O)n1-c1ccc(OC)cc1)CC(C)(C)OC3`, the activation is 5.02% (active). For the compound `O=C(Cc1ccc([N+](=O)[O-])cc1)NCCC1=CCCCC1`, the activation is 0.571% (inactive). With `COC(=O)NCCOc1ccc(C(C)(C)C)cc1`, the activation was 0.726% (inactive). As for `COc1ccc(C(=O)COC(=O)C(Cc2ccccc2)NC(=O)c2ccco2)cc1` (centres undefined), the activation was 6.4% (active).

Consider `Cc1[nH]n(-c2nc3c(c(=O)[nH]2)CCCC3)c(=O)c1CCO`, for which the activation is -1.77% (inactive).

Take `COC(=O)c1ccc(Nc2nc3c(s2)CCc2ccccc2-3)cc1`: the activation was 1.88% (inactive). For the compound `COCCNc1nc2nonc2nc1N(C)Cc1ccc(C)cc1`, the activation was -1.03% (inactive). For the compound `COc1ccc(NC(=O)C2CCCN2C(=O)Nc2ccccc2)cc1` (centres undefined), the activation is 2.01% (inactive).

Take `COc1cc(NC(=O)C2CC(c3ccccc3O)=NO2)c(OC)cc1Cl` (centres undefined): the activation was 5.74% (active). With `COC(=O)c1ccc2c(=O)nc3c(-c4ccccc4)n[nH]n3c2c1`, the activation is -1.93% (inactive). Take `CC(C)(C)C1CCC(=NNC(=O)C(=O)NCCc2ccccc2)CC1` (centres undefined): the activation is 6.69% (active).

As to `NC(=O)c1c(NC(=O)CN(C(=O)c2ccco2)C2CCCC2)sc2c1CCCC2`, the activation is 3.42% (inactive). Regarding `O=C(CC1C(=O)NCCN1Cc1ccc2ccccc2c1)NCCCn1cccn1` (centres undefined), the activation was 5.94% (active). With `COc1cc2ccccc2cc1C(=O)Nc1nc2ccc3ccccc3c2s1`, the activation was -1.09% (inactive). On to `CCOC(=O)c1cnc2c(C)cc(Cl)cc2c1Nc1cccc([N+](=O)[O-])c1`, for which the activation is -1.43% (inactive). `COC(=O)CCC(=O)Nc1ccc(S(=O)(=O)N2CCOCC2)cc1`: the activation was -0.0636% (inactive). Take `Cc1ccc(C2CC(c3cccs3)=NN2C(=O)CSc2nnc(CNC(=O)c3cccs3)n2Cc2ccccc2)cc1` (centres undefined): the activation is -0.904% (inactive). With `CCN(CC)CCOC(=O)c1ccc(OC)cc1OCCN(CC)CC`, the activation is 1.9% (inactive). The value for `C/C(=N\Nc1nc2c(c(=O)[nH]c(=O)n2C)n1CC(C)O)c1ccc(O)cc1` (centres undefined) was -2.73% (inactive). With `O=C(Cc1cccs1)NCCS(=O)(=O)N1CCN(CCc2ccccc2)CC1`, the activation is 0.729% (inactive). Regarding `c1ccc(-c2ccc(OCCCNCCN3CCOCC3)cc2)cc1`, the activation is 7.78% (active). Turning to `COc1cccc(-c2nnc(NC(=O)CSc3ccccc3)o2)c1`, the activation was 9.1% (active).

In the case of `COc1cccc(N2C(=O)NC(=O)/C(=C/c3ccc(OC)c(O)c3)C2=O)c1`, the activation was 4.48% (inactive). As for `CCCCOc1ccc(OC(=O)c2ccc(-c3ccc(CC)cn3)cc2)cc1`, the activation is 0.589% (inactive). On to `Cc1ccccc1Nc1nnc(SCC(=O)N(C)C)s1`, for which the activation is -2.99% (inactive).

As for `COC(=O)c1ccc(-c2cnc3ccc(NCCCO)nn23)cc1`, the activation is 0.0841% (inactive). Next, `O=C(COc1ccc([N+](=O)[O-])cc1)Nc1ccc2oc(-c3cccc(F)c3)nc2c1`: 6.49% (active); `CN(C)c1ccc(C=NCC(O)CN=Cc2ccc(N(C)C)cc2)cc1` (centres undefined): 0.679% (inactive). Take `COc1ccc(CNCc2cccn2-c2sc(C)c(C)c2C(=O)O)cc1`: the activation is 0.477% (inactive).

With `CC1=C(C(=O)OCCc2ccccc2)C(c2ccc(Br)cc2)NC(=O)N1` (centres undefined), the activation is -1.85% (inactive). Consider `COC(=O)c1cnn2c1NCN(Cc1ccccc1Cl)C2`, for which the activation was 0.44% (inactive). Regarding `CCOc1cc(C#N)ccc1OCC(=O)NCc1ccc2c(c1)OCO2`, the activation is -0.667% (inactive).

Regarding `CN1C(=O)c2ccc(N3C(=O)c4cccc([N+](=O)[O-])c4C3=O)cc2C1=O`, the activation was 5.16% (active). `CCOc1ccc(CCn2c(-c3ccccc3)cn3c4c(=O)n(C)c(=O)n(C)c4nc23)cc1OCC`: the activation was 0.226% (inactive). `COC(=O)CCCNC(=O)CC1C(=O)NCCN1Cc1ccc2ccccc2c1` (centres undefined): the activation is -0.306% (inactive). `COc1cccc(/C=C(\C#N)c2nc3ccc(C)cc3[nH]2)c1OC`: the activation was 13.2% (active). In the case of `CCC(=O)N1CCc2cc(S(=O)(=O)CCC(=O)Nc3ccc(C(=O)OC)cc3)ccc21`, the activation was 0.246% (inactive). Next, `CC1CCCC(NC(=O)C2N(CCN3CCCCC3)C(=O)C3C(C(=O)Nc4cc(Cl)cc(Cl)c4)C4C=CC32O4)C1C` (centres undefined): -0.312% (inactive). Regarding `CC(=O)C1=C(c2ccc(C(C)(C)C)cc2)N(C(C)=O)n2cnnc2S1`, the activation was 0.857% (inactive). The value for `COc1ccc(COC(=O)NNC(=O)c2cccc(Cl)c2)cc1` was 6.17% (active); that for `C=CCn1c(SCC(=O)NCc2ccco2)nc2sc3c(c2c1=O)CCC(C)C3` (centres undefined) was -1.7% (inactive).

For the compound `O=C(NC1CC1)c1ccc(-c2nc(NCCN3CCOCC3)c3[nH]cnc3n2)cc1`, the activation was 2.27% (inactive). Consider `COc1ccc(NC(=O)CSc2nc(=O)n(CCCN(C)C)c3c2CCC3)cc1OC`, for which the activation is -0.304% (inactive). As for `CC1CCCC(C)N1C(=O)COC(=O)c1ccc(Cl)cc1N` (centres undefined), the activation is -1.01% (inactive). As to `C=CCC(CC=C)(NC(=O)c1ccc([N+](=O)[O-])cc1)c1ccccc1`, the activation was 2.8% (inactive). With `COc1ccc(-c2cc(C(=O)Nc3cc(Cl)ccc3O)no2)cc1OC`, the activation was 0.999% (inactive).
